Measured values as given in ChEMBL document CHEMBL1961873, “Compounds: GSK PKIS; Assays: Nanosyn kinase panel” (2012).
Where “and” joins values, the source holds several entries; their conditions need not be identical. Equal values may be shown once.

Assays:
[1] = biological target: T1, Serine/threonine-protein kinase TBK1 (Homo sapiens) (UniProt Q9UHD2); conditions: at 1 µM;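 note: values are mean inhibition of TBK1, screened as part of the GSK published kinase inhibitor set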
T1 sequence (whole entry): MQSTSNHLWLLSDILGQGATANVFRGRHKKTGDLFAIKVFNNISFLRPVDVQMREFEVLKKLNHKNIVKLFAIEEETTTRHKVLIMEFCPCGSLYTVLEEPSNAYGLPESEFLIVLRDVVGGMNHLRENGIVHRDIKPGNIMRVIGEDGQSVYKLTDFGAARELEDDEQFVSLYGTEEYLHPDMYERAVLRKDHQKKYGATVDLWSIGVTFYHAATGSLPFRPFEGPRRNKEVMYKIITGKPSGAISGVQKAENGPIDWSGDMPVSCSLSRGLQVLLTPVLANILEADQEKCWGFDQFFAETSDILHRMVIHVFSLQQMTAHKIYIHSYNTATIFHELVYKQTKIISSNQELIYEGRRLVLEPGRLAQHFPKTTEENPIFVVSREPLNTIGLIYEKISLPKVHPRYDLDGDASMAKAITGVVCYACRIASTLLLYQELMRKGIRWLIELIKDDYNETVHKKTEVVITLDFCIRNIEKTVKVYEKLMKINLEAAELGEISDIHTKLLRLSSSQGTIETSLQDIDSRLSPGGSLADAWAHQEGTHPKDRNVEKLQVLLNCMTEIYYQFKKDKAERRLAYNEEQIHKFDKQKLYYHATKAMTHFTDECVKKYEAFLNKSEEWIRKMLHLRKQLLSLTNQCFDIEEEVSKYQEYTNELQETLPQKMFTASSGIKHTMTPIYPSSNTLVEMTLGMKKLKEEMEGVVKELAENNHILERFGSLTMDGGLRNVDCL

[2] = biological target: T2, Testis-specific serine/threonine-protein kinase 1 (Homo sapiens) (UniProt Q9BXA7); conditions: at 0.1 µM
T2 sequence (whole entry): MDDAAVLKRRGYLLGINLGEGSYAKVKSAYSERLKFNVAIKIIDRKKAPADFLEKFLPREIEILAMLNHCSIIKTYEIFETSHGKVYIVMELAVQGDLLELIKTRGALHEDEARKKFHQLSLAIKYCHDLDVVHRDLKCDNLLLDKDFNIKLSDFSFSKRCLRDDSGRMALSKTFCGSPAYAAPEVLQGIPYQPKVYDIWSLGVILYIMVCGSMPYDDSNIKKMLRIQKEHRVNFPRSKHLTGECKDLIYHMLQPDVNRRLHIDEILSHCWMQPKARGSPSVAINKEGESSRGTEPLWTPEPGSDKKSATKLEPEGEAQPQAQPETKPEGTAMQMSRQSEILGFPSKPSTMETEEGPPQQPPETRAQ

[3] = biological target: T2, Testis-specific serine/threonine-protein kinase 1 (Homo sapiens); conditions: at 1 µM
[4] = biological target: T3, Testis-specific serine/threonine-protein kinase 2 (Homo sapiens) (UniProt Q96PF2); conditions: at 0.1 µM
T3 sequence (whole entry): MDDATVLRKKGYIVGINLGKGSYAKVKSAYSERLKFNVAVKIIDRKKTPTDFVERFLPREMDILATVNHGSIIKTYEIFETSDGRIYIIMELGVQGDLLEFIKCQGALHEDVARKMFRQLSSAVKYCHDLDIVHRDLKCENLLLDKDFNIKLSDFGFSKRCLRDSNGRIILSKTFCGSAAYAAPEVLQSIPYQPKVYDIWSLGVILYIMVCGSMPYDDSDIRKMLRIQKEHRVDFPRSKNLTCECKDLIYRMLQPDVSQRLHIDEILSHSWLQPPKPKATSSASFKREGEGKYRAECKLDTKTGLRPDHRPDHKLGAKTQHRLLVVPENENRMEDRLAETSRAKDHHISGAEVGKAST

[5] = biological target: T3, Testis-specific serine/threonine-protein kinase 2 (Homo sapiens); conditions: at 1 µM
[6] = biological target: Casein kinase I isoform alpha (Homo sapiens) (UniProt P48729); conditions: at 0.1 µM
Sequence of Casein kinase I isoform alpha (Homo sapiens) (P48729 2-337 limits assumed): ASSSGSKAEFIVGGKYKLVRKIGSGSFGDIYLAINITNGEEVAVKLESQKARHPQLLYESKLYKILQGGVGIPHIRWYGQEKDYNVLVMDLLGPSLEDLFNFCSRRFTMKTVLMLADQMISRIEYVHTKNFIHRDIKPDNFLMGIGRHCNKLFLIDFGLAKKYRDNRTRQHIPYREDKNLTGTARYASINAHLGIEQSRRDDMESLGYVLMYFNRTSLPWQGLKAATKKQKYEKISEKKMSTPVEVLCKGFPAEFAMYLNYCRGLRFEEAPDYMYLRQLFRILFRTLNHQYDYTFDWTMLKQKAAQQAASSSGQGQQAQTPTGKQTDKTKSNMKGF

[7] = biological target: Casein kinase I isoform alpha (Homo sapiens) (UniProt P48729); conditions: at 1 µM
[8] = biological target: Casein kinase I isoform gamma-1 (Homo sapiens) (UniProt Q9HCP0); conditions: at 0.1 µM
Sequence of Casein kinase I isoform gamma-1 (Homo sapiens) (Q9HCP0 whole entry, looked up, canonical isoform): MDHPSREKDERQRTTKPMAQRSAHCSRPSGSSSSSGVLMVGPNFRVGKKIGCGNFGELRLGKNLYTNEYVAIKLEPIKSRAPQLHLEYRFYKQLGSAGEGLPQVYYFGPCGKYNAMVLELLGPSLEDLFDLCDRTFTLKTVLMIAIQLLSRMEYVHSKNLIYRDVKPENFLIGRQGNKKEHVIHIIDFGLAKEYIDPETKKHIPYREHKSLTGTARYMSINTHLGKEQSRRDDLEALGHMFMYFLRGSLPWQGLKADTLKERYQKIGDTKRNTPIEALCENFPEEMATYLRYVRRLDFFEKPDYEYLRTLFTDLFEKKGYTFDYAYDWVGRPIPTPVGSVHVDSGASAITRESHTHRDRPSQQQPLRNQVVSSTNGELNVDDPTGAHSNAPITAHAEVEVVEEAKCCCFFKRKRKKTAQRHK

[9] = biological target: Casein kinase I isoform gamma-1 (Homo sapiens) (UniProt Q9HCP0); conditions: at 1 µM
[10] = biological target: Casein kinase I isoform gamma-2 (Homo sapiens) (UniProt P78368); conditions: at 0.1 µM
Sequence of Casein kinase I isoform gamma-2 (Homo sapiens) (P78368 whole entry, looked up, canonical isoform): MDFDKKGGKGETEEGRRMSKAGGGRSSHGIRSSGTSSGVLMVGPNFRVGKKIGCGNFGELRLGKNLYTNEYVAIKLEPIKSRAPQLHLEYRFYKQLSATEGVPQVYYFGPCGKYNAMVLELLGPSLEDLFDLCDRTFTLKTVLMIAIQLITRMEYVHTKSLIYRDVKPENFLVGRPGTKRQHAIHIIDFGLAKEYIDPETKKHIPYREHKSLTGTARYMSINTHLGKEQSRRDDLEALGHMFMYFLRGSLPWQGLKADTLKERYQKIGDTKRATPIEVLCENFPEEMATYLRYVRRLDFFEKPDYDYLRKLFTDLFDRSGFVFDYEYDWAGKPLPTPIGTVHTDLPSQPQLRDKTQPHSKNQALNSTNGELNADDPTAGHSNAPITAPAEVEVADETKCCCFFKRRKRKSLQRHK

[11] = biological target: Casein kinase I isoform gamma-2 (Homo sapiens) (UniProt P78368); conditions: at 1 µM
[12] = biological target: Casein kinase I isoform gamma-3 (Homo sapiens) (UniProt Q9Y6M4); conditions: at 0.1 µM
Sequence of Casein kinase I isoform gamma-3 (Homo sapiens) (Q9Y6M4 whole entry, looked up, canonical isoform): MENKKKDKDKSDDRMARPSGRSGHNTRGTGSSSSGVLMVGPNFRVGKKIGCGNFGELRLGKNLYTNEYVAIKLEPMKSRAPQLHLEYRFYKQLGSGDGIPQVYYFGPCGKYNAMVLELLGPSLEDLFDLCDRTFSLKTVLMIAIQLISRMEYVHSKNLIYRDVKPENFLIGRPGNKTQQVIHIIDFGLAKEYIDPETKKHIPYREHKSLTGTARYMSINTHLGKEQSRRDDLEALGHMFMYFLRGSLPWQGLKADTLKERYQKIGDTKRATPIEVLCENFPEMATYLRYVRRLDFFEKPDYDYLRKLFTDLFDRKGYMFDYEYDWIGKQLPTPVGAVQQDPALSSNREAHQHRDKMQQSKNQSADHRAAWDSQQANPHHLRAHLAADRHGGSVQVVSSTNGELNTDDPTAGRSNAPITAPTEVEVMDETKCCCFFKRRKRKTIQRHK

[13] = biological target: Casein kinase I isoform gamma-3 (Homo sapiens) (UniProt Q9Y6M4); conditions: at 1 µM
[14] = biological target: Cyclin-dependent kinase 1 (Homo sapiens) (UniProt P06493); conditions: at 0.1 µM
Sequence of Cyclin-dependent kinase 1 (Homo sapiens) (P06493 whole entry, looked up): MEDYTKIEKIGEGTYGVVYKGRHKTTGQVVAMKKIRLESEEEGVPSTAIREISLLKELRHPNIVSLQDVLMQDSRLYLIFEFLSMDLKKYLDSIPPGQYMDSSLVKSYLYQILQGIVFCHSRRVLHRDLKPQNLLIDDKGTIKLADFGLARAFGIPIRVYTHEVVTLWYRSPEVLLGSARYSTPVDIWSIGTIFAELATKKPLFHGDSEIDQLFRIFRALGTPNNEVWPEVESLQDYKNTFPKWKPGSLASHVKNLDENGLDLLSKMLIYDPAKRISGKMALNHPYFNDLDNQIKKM

[15] = biological target: Cyclin-dependent kinase 1 (Homo sapiens) (UniProt P06493); conditions: at 1 µM
[16] = biological target: Cyclin-dependent kinase 2 (Homo sapiens) (UniProt P24941); conditions: at 0.1 µM
[17] = biological target: Cyclin-dependent kinase 2 (Homo sapiens) (UniProt P24941); conditions: at 1 µM
[18] = biological target: Cyclin-dependent kinase 2 (Homo sapiens) (UniProt P24941); conditions: at 0.1 µM; remark: listed apart in the source
[19] = biological target: Cyclin-dependent kinase 2 (Homo sapiens) (UniProt P24941); conditions: at 1 µM; remark: listed apart in the source
[20] = biological target: CDK3/Cyclin E (Homo sapiens) (UniProt P24864+Q00526); conditions: at 0.1 µM;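 note: reported percentages are mean inhibition values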
Sequence of CDK3/Cyclin E (Homo sapiens) (P24864 whole entry, looked up): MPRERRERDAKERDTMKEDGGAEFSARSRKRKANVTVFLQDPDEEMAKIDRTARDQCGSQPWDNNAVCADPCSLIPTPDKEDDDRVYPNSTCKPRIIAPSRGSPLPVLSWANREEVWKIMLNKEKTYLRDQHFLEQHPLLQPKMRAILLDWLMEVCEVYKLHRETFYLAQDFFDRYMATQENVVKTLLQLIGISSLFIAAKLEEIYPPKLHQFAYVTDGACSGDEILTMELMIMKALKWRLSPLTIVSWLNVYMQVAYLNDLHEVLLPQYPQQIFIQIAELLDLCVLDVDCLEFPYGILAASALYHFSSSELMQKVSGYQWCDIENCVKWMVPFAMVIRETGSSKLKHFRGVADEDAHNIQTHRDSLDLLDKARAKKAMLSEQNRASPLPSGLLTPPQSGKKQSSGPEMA
Sequence of CDK3/Cyclin E (Homo sapiens) (Q00526 whole entry, looked up): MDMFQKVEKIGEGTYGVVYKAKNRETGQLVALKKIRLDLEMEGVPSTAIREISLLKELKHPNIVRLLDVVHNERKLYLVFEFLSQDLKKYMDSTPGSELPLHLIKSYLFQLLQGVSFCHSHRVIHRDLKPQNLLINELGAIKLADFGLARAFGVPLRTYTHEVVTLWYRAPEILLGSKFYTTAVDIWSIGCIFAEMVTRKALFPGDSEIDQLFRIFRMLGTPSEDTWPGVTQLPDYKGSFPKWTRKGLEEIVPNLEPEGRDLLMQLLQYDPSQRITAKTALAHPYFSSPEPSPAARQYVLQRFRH

SMILES	inhibition [1]	inhibition [2]	inhibition [3]	inhibition [4]	inhibition [5]	inhibition [6]	inhibition [7]	inhibition [8]	inhibition [9]	inhibition [10]	inhibition [11]	inhibition [12]	inhibition [13]	inhibition [14]	inhibition [15]	inhibition [16]	inhibition [17]	inhibition [18]	inhibition [19]	inhibition [20]
Fc1cccc(COc2ccc(Nc3ncncc3C#Cc3ccccc3)cc2Cl)c1	6.39%	3.55%	6.94%	2.49%	4.25%	5.09%	7.86%	4.27%	4.53%	3.09%	4.69%	4.31%	4.88%	0.35%	1.89%	1.7%	5.5%	4.38%	4.99%	1.59%
Cc1c2ccc(N(C)c3ccnc(Nc4cccc(S(N)(=O)=O)c4)n3)cc2nn1C	8.43%	3.59%	3.32%	1.26%	1.14%	3.21%	4.51%	1.31%	1.52%	-0.37%	0.79%	-0.12%	1.23%	-2.06%	1.04%	-1.06%	4.54%	2.08%	4.14%	3.58%
CCN1CCC(C(=O)Nc2n[nH]c3nnc(-c4cccc(F)c4F)cc23)CC1	0.85%	-0.97%	-0.75%	0.04%	0.43%	-1.81%	-0.5%	1.73%	-0.13%	-0.42%	-0.17%	0.17%	1.35%	3.89%	22.6%	3.86%	20.4%	3.75%	12.4%	2.37%
CN1CCC(C(=O)Nc2n[nH]c3nc(-c4ccc(O)cc4)c(Br)cc23)CC1	6.1% and 2.08%	5.11% and 0.23%	7.56% and 2.61%	3.45% and 1.03%	5.78% and 1.94%	2.56% and 1.97%	5.54% and 3%	0.95% and 1.75%	4.18% and 2.3%	1.05% and 1.85%	2.84% and 1.66%	-0.75% and 1.55%	3.27% and 0.25%	7.05% and 10.3%	43.7% and 42.6%	16.2% and 18.6%	63.1% and 63.2%	9.58% and 5.38%	38.8% and 32.5%	12.5% and 12.3%
OCCCNc1nccc(-c2c(-c3ccc(F)cc3)nn3cc(C(F)(F)F)ccc23)n1	5.25%	1.75%	-0.99%	1.56%	-2.79%	8.54%	28.7%	1.82%	4.37%	0.31%	4.56%	1.62%	7.33%	1.54%	2.59%	0.91%	-3.65%	0.52%	3.87%	1.49%
COc1c(C(N)=O)cc(-c2ccc(Cl)cc2)cc1-c1ccc(S(N)(=O)=O)cc1	3.5%	4.67%	5.11%	2.57%	2.89%	5.95%	12.6%	4.33%	6.12%	4.61%	5.53%	3.12%	5.9%	2.31%	-0.03%	3.12%	3.62%	2.17%	3.13%	-4.73%
NC(=O)c1ccc2c(-c3ccnc(NCCCO)n3)c(-c3ccc(F)cc3)nn2c1	4.69%	3.95%	3.68%	2.67%	2.23%	25.3%	67.6%	7.1%	19.8%	5.87%	19.9%	8.09%	29%	1.5%	1.54%	-0.03%	1.7%	3.22%	4.45%	2.38%
c1ccc(-c2n[nH]cc2-c2ccnc(-c3ccc(OCCn4ccnc4)cc3)c2)nc1	0.29%	1.73%	2.8%	2.08%	1.93%	3.33%	18.1%	0.69%	3.14%	0.83%	4.02%	0.42%	5.22%	-0.35%	1.46%	1.03%	-8.72%	2.23%	5.64%	2.33%
CS(=O)(=O)CCNCc1ccc(-c2ccc3ncnc(Nc4ccc(OCc5ccccc5)cc4)c3c2)o1	3.03%	3.31%	4.28%	5.73%	2.17%	4.49%	1.55%	2.67%	3.35%	2.72%	2.81%	2.43%	1.23%	0.68%	-4.99%	1.6%	2.53%	2.45%	3.9%	-1.1%
COc1cccc(Nc2nccc(-c3cnn4ncccc34)n2)c1	22.9%	2.07%	12.8%	0.21%	0.62%	14.9%	48%	2.61%	20.5%	4.45%	47.2%	3.61%	38.6%	63.9%	79.2%	72.8%	105%	64.7%	78.6%	42.2%
Cc1nnc(-c2cccc(-c3ccc(C(=O)NCC4CC4)cc3)c2)o1	6.92%	4.11%	5.87%	2.89%	3.75%	1.99%	5.86%	4.47%	4.29%	2.71%	4.15%	3.29%	3.17%	-0.13%	2.72%	2.01%	13.5%	4.78%	4.88%	3.15%
COc1cccc(-n2ncc3c(N/N=C/c4ccc(C(=O)NCCN(C)C)cc4)ncnc32)c1	11.2%	1.35%	0.43%	-0.44%	-0.81%	1.58%	7.14%	2.73%	11.7%	1.5%	8.69%	1.94%	11.9%	44.7%	77.2%	36.1%	89.9%	13.4%	48.4%	5.6%
Cn1c(-c2nonc2N)nc2cnccc21	7.42%	3.15%	3.81%	2.01%	0.12%	3.34%	6.21%	2.61%	2.68%	2.2%	3.42%	1.53%	2.15%	1.15%	4.4%	2.01%	11.2%	3.69%	11.6%	6.05%
O=C(O[C@H]1CN[C@H](C#Cc2cc3ncnc(Nc4ccc(OCc5cccc(F)c5)c(Cl)c4)c3s2)C1)N1CCOCC1	2.81%	4.44%	7.27%	3.43%	5.27%	2.97%	4.43%	4.56%	5.41%	4.99%	5.59%	4.52%	3.53%	0.36%	1.18%	1.57%	-1.38%	4.21%	2.99%	2.77%
